FMDV inh: High Throughput Screening for Foot and Mouth Disease Virus Antivirals; Potency, µM (highest dose often 57.9 µM), for the others: at the top dose activity change, negative = inhibition, hits mostly inhibitors; hit rate 1.2% among 410,000; AID 1159524, 2015; FMDV antiviral cell-based qHTS; calls by dose curve; tested in HEK293T cells; note: read-out not given here; potency is the fitted concentration of half-maximal effect; nearly all actives have a fitted effect of over 45% in size
HCV inhibitor: qHTS Assay for Inhibitors of Hepatitis C Virus (HCV) | Huh7.5.1 HCVcc-Cre infection, luciferase reporter, 44 h | Potency, µM (top dose mostly 41.8 µM), for the others: at the highest dose activity change, negative = inhibition, actives largely listed as inhibitors | hit rate 3.4% among 340,000; note: potency is the fitted concentration of half-maximal effect
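Reporter virus HCVcc-Cre (~0.5 moi) infects cells exposed to compound; seeding density 1,000 cells/well with 4 h settling beforehand. Luminescence, 15 sec read, taken 44 h post-infection following a 15 min RT substrate incubation.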
HCMV inh: qHTS Assay for inhibitors of the human cytomegalovirus (HCMV); HFF cells, HCMV-luciferase reporter, 72 h; stronger effect = lower value; activity change, negative = inhibition, % at 57.5 µM; hit rate 4.5% among 410,000; AID 1259415, 2018; in the data active = activity change below about -60%; inconclusive = no clear call, values can overlap the other calls; inactive = above about -39%
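Two-dose cell screen: HFF monolayers treated with compounds and infected with luciferase-expressing HCMV at 1 PFU/cell, 72 h at 37C, then lysed for luciferase measurement.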
AmpC detergent: qHTS Inhibitors of AmpC Beta-Lactamase (assay with detergent) | Potency, µM (titrated, usually from 114 µM), for inactives: at the top dose activity change, negative = inhibition, hits mostly inhibitors | P00811 | hit rate 0.041% among 370,000 | AID 485294, 2010 | AmpC hydrolysis of nitrocefin, absorbance 480 nm, 0.01% Triton;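 note: potency is the fitted concentration of half-maximal effect; 0% = no-compound wells and -100% = no-enzyme wells; nearly all actives have a fitted effect of over 25% in size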
Target sequence (P00811 whole entry, looked up): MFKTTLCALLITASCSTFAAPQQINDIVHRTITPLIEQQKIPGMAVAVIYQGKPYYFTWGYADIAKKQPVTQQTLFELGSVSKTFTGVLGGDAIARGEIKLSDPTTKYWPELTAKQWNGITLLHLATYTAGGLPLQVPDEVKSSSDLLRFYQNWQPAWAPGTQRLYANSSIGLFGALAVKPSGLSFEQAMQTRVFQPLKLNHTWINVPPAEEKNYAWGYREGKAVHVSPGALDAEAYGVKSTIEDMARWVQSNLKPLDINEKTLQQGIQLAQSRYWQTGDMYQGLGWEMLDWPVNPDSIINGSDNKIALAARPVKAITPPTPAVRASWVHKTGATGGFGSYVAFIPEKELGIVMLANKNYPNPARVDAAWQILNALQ
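AmpC (5.3 nM in the dispensed reagent) in 20 mM phosphate pH 7.0 with 0.01% (detergent screen) or 0.0001% Triton X-100 was preincubated with compounds for 15 min at room temperature. Nitrocefin was then added from an 800 uM solution, and hydrolysis was followed at 480 nm.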
AmpC no deterg: qHTS Inhibitors of AmpC Beta-Lactamase (assay without detergent); Potency, µM (highest dose often 57.1 µM), for the others: at the highest dose activity change, negative = inhibition, usual class: inhibitors; AmpC nitrocefin hydrolysis, absorbance 480 nm, 0.0001% Triton; hit rate 0.52% among 330,000;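 note: potency is the fitted concentration of half-maximal effect; plate controls were no compound for no effect and no enzyme for full effect; nearly all actives have a fitted effect of over 20% in size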
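AmpC (5.3 nM in the dispensed reagent) in 20 mM phosphate pH 7.0 with 0.01% (detergent screen) or 0.0001% Triton X-100 was preincubated with compounds for 15 min at room temperature. Nitrocefin was then added from an 800 uM solution, and hydrolysis was followed at 480 nm.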
Numbers without * were called inactive; ? = inconclusive; nt = not tested or not shown; [ ] = dose if it differs, or a comment. An excerpt weighted towards active compounds, which were near 7.3% of everything screened. Unless noted, calls come from the whole dose curve; as a rule, active = well fitted curve in the direction sought with a large enough effect; inconclusive = small, poorly fitted or top-dose-only effect, or another doubt; inactive = no such curve, though single readings can be large; an effect the other way counts as inactive or inconclusive. Unless noted, % is set by controls: 0 for no effect and ±100 for the full control effect.

SMILES | FMDV inh | HCV inhibitor | HCMV inh | AmpC detergent | AmpC no deterg
COc1cc(/C=N\Nc2nc3ccccc3[nH]2)cc(OC)c1OC | -18.3% | ? | 50.0 | -3.3% | -15.5%
Cc1cc(C)c(C(=O)/C=C/c2cccs2)c(=O)[nH]1 | 35.8% | -13.9% | -63.6* | 1.2% | -15.9%
COc1ccc(C2=NOC(Cn3nc(C(=O)NCc4ccccc4OC)cc3-c3ccccc3)C2)cc1 (stereo unspecified) | -15.4% | ? | 2.0 | 0.8% | -15.2%
O=C(NCC1CCCO1)c1nn2c(C(F)(F)F)cc(-c3cc(Br)cs3)nc2c1Br (stereo unspecified) | -24.2% | ? | ? | -9.9% | -21.1%
Cc1ccc2nc(C)cc(C(=O)N3CCCC(N4CCN(c5ccccc5C)CC4)C3)c2c1 (stereo unspecified) | ? | ? | -14.4 | 1.4% | 198.2%
COC(=O)NNC(=O)C(C)Oc1ccc(Cl)cc1Cl (stereo unspecified) | -13.1% | ? | -28.5 | 4.6% | -12.5%
CN(C(=O)COC(=O)c1ccc(Br)c(S(=O)(=O)N2CCOCC2)c1)C1CCCCC1 | ? | -7.2% | -12.6 | nt | 67.2%
CC1(C)NC(=S)NC1=S | -21.4% | 10.5% | -99.6* | nt | nt
Oc1ccccc1Nc1nc(-c2ccccc2)c2cc(Cl)ccc2n1 | 22.2% | nt | -27.0 | 29.2% | nt
COc1ccc(OC)c(CNc2nc3ccccc3n2CCN2CCCCC2)c1 | -10.1% | 11.2µM* | -29.6 | 3.8% | 20.8%
CCC1CSC(Nc2ccc(C(=O)/C=C/c3ccc(OC)c(OC)c3)cc2)=N1 (stereo unspecified) | 25.1µM* | ? | -101.5* | -3.4% | -12.0%
Cc1cccc(C(=O)c2cn[nH]c2-c2ccc(C)cc2O)c1 | -10.9% | -24.6% | 22.7 | ? | -34.8%
CC1(OC(=O)CCc2ccccc2)C(=O)C=C2C=C(c3ccsc3)OC=C2C1=O (stereo unspecified) | nt | nt | nt | -1.2% | 28.2µM*
C=C[C@@]1(C)CCC(/C(C)=C/C=C/C(C)(C)O)C[C@@H]1C(=C)C (stereo partly specified) | -8.1% | 12.1% | 5.8 | nt | 139.6%
COC(=O)c1cccc(NC(=O)Nc2ccc(Cl)c(Cl)c2)c1 | -22.3% | nt | -100.9* | 4.4% | -31.9%
O=C(NNC(=O)C12CC3CC(CC(C3)C1)C2)c1ccccc1[N+](=O)[O-] | 0.6% | 3.0% | 11.7 | -2.0% | -12.9%
CCOC(=O)[C@]12Cc3c(cc(OC)c(OC)c3OC)[C@H]1N(CCC(=O)OC)C(=O)c1cc(OC)ccc12 | 28.2µM* | nt | -105.2* | nt | nt
Cc1ccc(/C=C/C(=O)c2c(C)cc(C)[nH]c2=O)cc1 | ? | ? | -97.9* | -2.0% | -26.8%
CN(C(=O)c1ccc(-c2nn(C)c(=O)c3ccccc23)cc1)C1CCCCC1 | 22.4µM* | ? | -38.5 | 0.6% | 119.3%
CCC1(CC)NC(=S)NC1=S | 3.5% | 14.8% | 13.4 | nt | nt
Cc1nnc(NC(=O)CSc2ccc([N+](=O)[O-])cn2)s1 | -3.4% | 7.8% | 34.7 | -14.6% | -14.5%
COc1ccc(-c2ccc3[nH]c4c(c3c2)CCN2C(=O)[C@@H]([C@H](C)O)[C@@H](N(C)C(=O)Nc3ccc(F)cc3)C[C@@H]42)cc1 | ? | nt | -99.8* | nt | nt
CCOC(=O)C1CCN(Cc2cc(Cl)c3ccccc3c2O)CC1 | -6.9% | -25.2% | nt | -12.5% | -7.4%
COc1ccc(COC(=O)C2=C(C)NC(=O)NC2c2ccc(OC)cc2)cc1 (stereo unspecified) | ? | ? | -64.3* | ? | -13.9%
CCOC(=O)c1sc(=S)n(C)c1NC(=O)c1ccc(C(C)(C)C)cc1 | 25.1µM* | -17.8% | -72.9* | 1.4% | -44.3%
SMILES | FMDV inh | HCV inhibitor | HCMV inh | AmpC detergent | AmpC no deterg
C/C(=N\Nc1nc2ccccc2s1)c1cccs1 | -44.7% | -25.9% | -22.3 | 10.1% | -1.9%
CCOCCCNC(=S)N1C2CCC1CC(NC(=O)NC1CCCCC1)C2 (stereo unspecified) | nt | -19.8% | 70.3 | -1.8% | 0.316µM*
CCC(C)NC(=O)[C@H]1N2C(=O)c3ccccc3C2SC1(C)C (stereo partly specified) | -16.7% | 7.6% | 51.2 | 5.1% | -1.7%
CCCNC(=O)c1ccc2c(c1)N=C(C)c1c(C)ccc(C)c1S2 | -20.7% | nt | -102.0* | 2.3% | nt
O=C(COC(=O)CNC(=O)c1ccccc1Cl)Nc1ccccc1Cl | 3.7% | nt | 5.8 | -9.8% | -20.6%
O=C(/C=C/Nc1ccc(F)cc1F)c1ccco1 | -83.0% | ? | 119.5 | -1.8% | -22.6%
Cc1oc2ccc(O)c(CN(C)Cc3ccccc3)c2c1C(=O)Nc1ccccc1 | -25.1% | nt | -80.9* | 5.4% | nt
COc1cc(OC)cc(C(=O)NNC(=O)c2ccc3ccccc3n2)c1 | 2.2% | ? | -75.2* | ? | -36.3%
Cn1cccc1C(=O)N/N=C/c1c(Cl)cccc1Cl | 51.1% | -7.5% | 33.1 | -12.2% | -12.5%
CCC(=O)c1ccc(OCC(=O)OCc2csc(CC(=O)Nc3ccccc3C)n2)cc1 | 0.0% | nt | -10.7 | nt | nt
Cc1ccc(S(=O)(=O)c2cn(C)c3cc(N4CCN(C)CC4)c(F)cc3c2=O)c(C)c1 | 12.2% | 12.6µM* | -20.4 | -1.6% | 62.6%
Cc1ccc(Nc2nnc(-c3ccc(C)c(S(=O)(=O)N4CCN(C)CC4)c3)c3ccccc23)c(C)c1 | -26.7% | nt | 4.2 | 10.7% | nt
CC(=O)Nc1ccc2nc(NC(=O)COc3ccc([N+](=O)[O-])cc3)sc2c1 | 1.0% | 6.1% | 3.3 | -2.6% | -17.6%
Cc1cccc2cc(CN(Cc3ccccc3)C(=S)NCCCN(C)C)c(=O)[nH]c12 | -12.8% | ? | ? | 6.5% | 29.7%
CC(=O)Nc1cccc(/C(C)=N/NC(=O)c2ccc(NS(=O)(=O)c3cccs3)cc2)c1 | -12.9% | -3.3% | -36.8 | -0.2% | -46.8%
O=C(NCc1cccnc1)c1ccc(Cn2cc(C(F)(F)F)ccc2=O)cc1 | -22.3% | -19.5% | -15.7 | 3.1% | 2.8%
CCOC(=O)c1c(NC(NC(C)=O)C(Cl)(Cl)Cl)sc2c1CCCC2 (stereo unspecified) | ? | 10µM* | ? | 1.7% | 34.8%
CN(Cc1ccccc1)c1nc(-c2ccc([N+](=O)[O-])cc2)nc2ccccc12 | -28.0% | -2.4% | -39.9 | 9.6% | -21.7%
COc1cc(/C=C2/SC(N)=NC2=O)ccc1Oc1ccc([N+](=O)[O-])cc1[N+](=O)[O-] | -23.9% | 9.9% | -69.8* | -6.7% | -17.7%
COc1ccc(S[C@]2(C(=O)N3CCCC3)CC(=O)N(c3ccc(C#N)cc3)[C@@H]2c2ccc(OC)cc2)cc1 | nt | nt | -25.3 | nt | nt
CCOc1ccc(OCc2cccc(C(=O)O)c2)cc1 | 0.891µM* | 0.1% | 1.0 | -12.2% | -9.7%
O=C(Nc1ccc(-c2cc(C(F)(F)F)nn2-c2ccccc2)cc1)c1cccc(F)c1 | -10.9% | nt | -94.7* | -7.5% | nt
